The source of these data is PubChem BioAssay AID1240 (Sanford-Burnham Center for Chemical Genomics, 2008).

Each structure is given as a SMILES string. The whole screen tested about 50,000 compounds, of which about 800 (1.6%) showed an effect of 50% or more. The list comes from a sample in which strong results are over-represented; it also holds similar structures and randomly drawn compounds.

The target in the test is Bcl-2-like protein 10 (Homo sapiens) (UniProt Q9HD36). Put plainly: Phenotype converters, Bcl-B/TR3 peptide binding displacement, primary biochemical FP (AID 1240).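 Also: 0% = Bcl-B with tracer peptide and DMSO and 100% = tracer peptide lacking Bcl-B.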 The note with it: GST-Bcl-B / FITC-TR3 peptide fluorescence polarization; stronger effect = higher value; compound at 3.75 mg/L. Background: Polarisation of emitted light reports the rotation of a fluorescent probe.
Sequence of Bcl-2-like protein 10 (Homo sapiens) (Q9HD36 whole entry, looked up): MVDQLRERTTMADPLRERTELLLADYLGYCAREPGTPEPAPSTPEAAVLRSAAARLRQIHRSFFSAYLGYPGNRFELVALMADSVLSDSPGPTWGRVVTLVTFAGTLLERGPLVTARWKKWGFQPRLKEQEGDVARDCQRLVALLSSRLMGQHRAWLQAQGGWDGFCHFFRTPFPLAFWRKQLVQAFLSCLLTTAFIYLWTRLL
For `CC(=O)Nc1ccc(S(=O)(=O)Nc2cccc(C)c2C)cc1`, the displacement is 12.9%.

`O=C(/C=C/c1ccccc1)Nc1nnc(-c2ccccc2)s1`: the displacement turned out to be 7.6%.

For the compound `Cc1cc(=O)oc2cc(OCc3ccc(F)cc3)c(Cl)cc12`, the displacement stood at 16.8%.

On to `O=C(Nc1sc2c(c1C(=O)Nc1ccccn1)CCCCC2)c1ccccc1F`, for which the displacement is -3%.

In the case of `Cc1c(O)nc(Nc2nc(C)c3ccccc3n2)[nH]c1=O`, the displacement was determined as 9%.

With `COc1ccc(C(=O)O/N=C(\N)c2ccccc2)cc1`, the displacement turned out to be -9.3%.

Take `Cc1cc(Nc2ccccc2)nn1C(=O)c1ccc(Cl)cc1`: the displacement came to -10.9%.

In the case of `O=C1C(=Cc2ccccc2)C(=O)c2ccccc21`, the displacement came to 17.6%.

In the case of `COc1ccc(CC(=O)N=Nc2c(O)n(CN3CCN(C)CC3)c3ccccc23)cc1`, the displacement stood at -3%.

`O=C(Cc1ccccc1)Nc1ccc(Cl)c(-c2nc3ncccc3o2)c1`: the displacement was 7.3%.

As to `O=C(CSc1nnc(-c2ccccc2)c(-c2ccccc2)n1)Nc1nccs1`, the displacement is 4.6%.

Turning to `Cc1csc(/C(C#N)=C/c2sccc2C)n1`, the displacement is -12%.

Regarding `CNS(=O)(=O)c1ccc(N/C=C(\C=O)c2nc3cc(Cl)ccc3o2)cc1`, the displacement came to 12.6%.

For the compound `COc1ccc(C(=O)Nc2sc3c(c2C#N)CCCCC3)cc1`, the displacement was determined as -3.4%.

`Cc1ccccc1NC(=O)CCCN1C(=O)/C(=C/c2cccc3c2OCO3)SC1=S`: the displacement amounted to 94.9%.

As for `COc1cc2c(cc1NCc1cccc([N+](=O)[O-])c1)oc1ccccc12`, the displacement is -6.6%.

As for `CCOC(=O)C(C(C)=O)c1cc(NS(=O)(=O)c2ccc(C)cc2)c2ccccc2c1NS(=O)(=O)c1ccc(C)cc1` (centres undefined), the displacement was 78.8%.

For `NC1=NC(=O)/C(=C/c2ccc(Cl)cc2)S1`, the displacement was 57.4%.

Turning to `Cc1ccc(C23CC4CC(CC(C(=O)Nc5ccc(F)cc5F)(C4)C2)C3)cc1`, the displacement is -3.1%.

As to `COc1ccccc1NS(=O)(=O)c1cccc2c1C(=O)c1ccccc1C2=O`, the displacement came out at 3%.

As to `CNC(=O)c1c(-c2ccccc2)oc2ccc(O)cc12`, the displacement turned out to be 10.3%.

As to `CCCC1=NN2C(=N)/C(=C/c3ccccc3C)C(=O)N=C2S1`, the displacement came to 32.9%.

With `CCOC(=O)c1c(-c2ccccc2)csc1NC(=O)c1ccc(C)cc1`, the displacement was -5.7%.

Turning to `Cc1ccc(S(=O)(=O)Nc2ccc(S(=O)(=O)N3CCCCC3)cc2)cc1[N+](=O)[O-]`, the displacement is -4%.

On to `Oc1ccc2ccccc2c1C=Nc1ccc2oc(-c3ccccc3Br)nc2c1`, for which the displacement turned out to be 120%.

`c1ccc2c(c1)nc(N1CCOCC1)c1ccccc12`: the displacement was -0.6%.

On to `O=C(c1ccccc1)N1CCN(C2CC(=O)N(CCc3ccccc3)C2=O)CC1` (centres undefined), for which the displacement was 3.9%.

For `CSc1nc2sc3c(c2c(=O)[nH]1)CCCC3`, the displacement is 6.2%.

Turning to `O=C(CN1C(=O)/C(=C/c2ccccc2)SC1=S)Nc1cccc(Br)c1`, the displacement came to 11.9%.

`O=C1/C(=C/c2ccc(Br)o2)Sc2ccccc21`: the displacement amounted to 92.7%.

For `Cc1cc(C)nc(SCC(=O)Nc2ccc(C)c(NC(=O)CSc3nc(C)cc(C)n3)c2)n1`, the displacement was determined as 23.5%.

For the compound `O=C(/C=C/c1ccc(-c2cccc(C(F)(F)F)c2)o1)c1ccc(F)cc1`, the displacement amounted to -28.8%.

In the case of `CCn1c(O)c(/C=N/N=C2CCCC2)c2ccc(C3=NNC(=O)CC3)cc21`, the displacement was 45.9%.

Take `O=C(O)CCCCCN1C(=O)C(O)=C(C(=O)/C=C/c2ccccc2)C1c1ccc([N+](=O)[O-])cc1` (centres undefined): the displacement was -4.6%.

With `CC(=O)Nc1nonc1-c1nc2ccccc2n1Cc1ccc([N+](=O)[O-])cc1`, the displacement is 8.1%.

Regarding `Cc1ccc(N2NC(=O)/C(=C/c3ccc(-c4ccc(S(N)(=O)=O)cc4)o3)C2=O)cc1`, the displacement worked out at 5.6%.

Regarding `COc1ccc(/C=C2/C=C(c3ccccc3)OC2=O)c(OC)c1`, the displacement is -30%.

For the compound `Cc1cc(C=C2C(=O)c3ccccc3C2=O)c(C)n1-c1cccc(Cl)c1`, the displacement stood at 180%.

For the compound `COc1ccc(-c2nn(-c3ccccc3)cc2/C=c2\sc3nc(-c4ccc(C)cc4)nn3c2=O)cc1`, the displacement is 8.3%.

Take `O=C(N/N=C/c1ccccc1Cl)c1ccccn1`: the displacement is -9.6%.

Turning to `CCOC(=O)c1ccc(N2C(=O)NC(=O)/C(=C/c3ccc(OC)c(OC)c3)C2=O)cc1`, the displacement stood at -4.2%.

`COc1ccc(C(=O)NNC(=O)c2cccc(C)c2O)cc1OC`: the displacement was -1.1%.

On to `CC(=O)Nc1ccc(Nc2nc3ccccc3nc2Nc2ccc(NC(C)=O)cc2)cc1`, for which the displacement stood at -13.4%.

As for `O=C1OC(c2ccccc2F)=N/C1=C\c1cccc([N+](=O)[O-])c1`, the displacement was 9.9%.

On to `COC(=O)C1=C(C)N(c2ccc(Br)cc2)/C(=C\c2ccc(OCC(=O)Nc3ccccc3OC)cc2)C1=O`, for which the displacement is 20.3%.

In the case of `CCOC(=O)N1CCN(C(=O)Nc2ccc3nc4c5ccccc5c5ccccc5c4nc3c2)CC1`, the displacement is 22.4%.

On to `O=[N+]([O-])c1ccc(/C=N\Nc2nc(-c3ccccc3)c3cc(Cl)ccc3n2)o1`, for which the displacement is -5.3%.

With `CCOc1cc(/C=c2\sc3nc4ccccc4n3c2=O)ccc1OCCOc1ccc(Br)cc1`, the displacement came out at 19%.

Turning to `N#C/C(=C\c1ccc(-c2ccc(Cl)cc2)o1)c1ccccc1`, the displacement turned out to be 130%.

Turning to `CC1=NN(c2ccc(S(N)(=O)=O)cc2)C(=O)/C1=C\c1ccc(-c2ccc(C)c(Cl)c2)o1`, the displacement turned out to be 4%.

Turning to `COc1ccc(/C=C(\C#N)c2nc(-c3ccc(C)cc3)cs2)cc1`, the displacement is 4.5%.

For `O=C1C(C=NCc2ccc(Cl)c(Cl)c2)=C(O)c2ccccc21`, the displacement stood at 2.5%.

Turning to `COc1ccccc1N1C(=O)c2cccc3c(N4CCN(C)CC4)ccc(c23)C1=O`, the displacement was found to be 157%.

For `COc1ccc(-n2nnnc2C(=Cc2ccc(N(C)C)cc2)c2nnnn2-c2ccc(OC)cc2)cc1`, the displacement came to 157%.

Turning to `O=C(COc1cccc2ccccc12)NCc1cccnc1`, the displacement is 8.3%.

For the compound `COCCCNC(=O)C(=O)Nc1ccccc1F`, the displacement was determined as -11.9%.

Regarding `CCOC(=O)/C(C#N)=C\c1c(C)c(C)c(/C=C(/C#N)C(=O)OCC)c(C)c1C`, the displacement is 7.7%.

As to `COc1ccc(C2Nc3ccccc3C(=O)N2Cc2ccco2)cc1COc1c(C)cccc1C` (centres undefined), the displacement is -10.4%.

On to `CCCC1=NN2C(=N)/C(=C/c3ccc(-c4ccc(C(=O)OCC)cc4)o3)C(=O)N=C2S1`, for which the displacement worked out at 164%.

Consider `CC(=O)NCCN=Cc1cc2n(c1O)-c1ccccc1C2=O`, for which the displacement stood at 167%.

Regarding `COc1ccc(C2C(C(C)=O)=C(Nc3ccc(Br)cc3)CC(C)(O)C2C(C)=O)cc1` (centres undefined), the displacement was determined as 90.9%.

For `CCOc1ccc(C(=O)Nc2cccc(C(F)(F)F)c2)cc1Cl`, the displacement was found to be -12%.

With `O=C(Nc1ccc(-c2nc3ncccc3o2)cc1)c1ccc(-c2ccc(Br)cc2)o1`, the displacement was found to be 88.1%.

Consider `Cc1ccc(-c2nc3ccccc3o2)cc1NC(=O)c1ccc2c(c1)OCCO2`, for which the displacement was found to be 45.1%.
